Results filed as inconclusive are left out. The source made the active and inactive calls. Calls follow the shape of the dose curve; as a rule, active = well fitted inhibition curve with a large enough effect; inconclusive = small, poorly fitted or top-dose-only effect; inactive = flat fitted curve, though single readings scatter.
Tests used:
Test in all cases: qHTS profiling for inhibitors of Plasmodium falciparum proliferation (AID 504749); also: nearly all actives have a fitted effect of over 60% in size
Conditions in all cases: P. falciparum in erythrocytes, SYBR Green DNA, 72 h; series mostly up to 28.7 µM
CP194 = test system: CP194
Outline: (§1)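 Infected RBCs, 0.3% parasitemia/2.5% Hct final; cpd 72 h, 37 C, 5% CO2; lysis buffer with saponin/triton/SYBR Green I, o/n RT dark; FI 485/535; norm. to artemisinin (0.29 uM) and DMSO.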

CP201 = test system: CP201
Outline: as §1

CP203 = test system: CP203
Outline: as §1

CP211 = test system: CP211
Outline: as §1

CP215 = test system: CP215
Outline: as §1

CP217 = test system: CP217
Outline: as §1

CP237 = test system: CP237
Outline: as §1

CP238 = test system: CP238
Outline: as §1

CP247 = test system: CP247
Outline: as §1

CP250 = test system: CP250
Outline: as §1

CP252 = test system: CP252
Outline: as §1

CP256 = test system: CP256
Outline: as §1

CP260 = test system: CP260
Outline: as §1

CP262 = test system: CP262
Outline: as §1

CP265 = test system: CP265
Outline: as §1

CP266 = test system: CP266
Outline: as §1

CP268 = test system: CP268
Outline: as §1

CP269 = test system: CP269
Outline: as §1

CP286 = test system: CP286
Outline: as §1

CP291 = test system: CP291
Outline: as §1

Measured: Potency
Potency is read from the fitted curve at half-maximal effect.

CC(N)CCCC(C)(C)O (stereo not given)
inactive: CP194 | CP201 | CP203 | CP211 | CP215 | CP217 | CP237 | CP238 | CP247 | CP250 | CP252 | CP256 | CP260 | CP262 | CP265 | CP266 | CP268 | CP269 | CP286 | CP291

CCCCCCCC(=O)OCC(O)CO (stereo not given)
inactive: CP194 | CP201 | CP203 | CP211 | CP215 | CP217 | CP237 | CP238 | CP247 | CP250 | CP252 | CP256 | CP260 | CP262 | CP265 | CP266 | CP268 | CP269 | CP286 | CP291

CCCCCCCCCCCCCCCCC(C(=O)O)C(O)(CC(=O)O)C(=O)O (stereo not given)
active: CP247 11.2 µM
inactive: CP194 | CP201 | CP203 | CP211 | CP215 | CP217 | CP237 | CP238 | CP250 | CP252 | CP256 | CP260 | CP262 | CP265 | CP266 | CP268 | CP269 | CP286 | CP291

CC(C)(C)C(=O)OCOC(=O)[C@@H]1N2C(=O)[C@@H](NC(=O)[C@H](N)c3ccccc3)[C@H]2SC1(C)C
inactive: CP194 | CP201 | CP203 | CP211 | CP215 | CP217 | CP237 | CP238 | CP247 | CP250 | CP252 | CP256 | CP260 | CP262 | CP265 | CP266 | CP268 | CP269 | CP286 | CP291

CC(=O)Nc1ccccc1
inactive: CP194 | CP201 | CP203 | CP211 | CP215 | CP217 | CP237 | CP238 | CP247 | CP250 | CP252 | CP256 | CP260 | CP262 | CP265 | CP266 | CP268 | CP269 | CP286 | CP291

CCN(CC)S(=O)(=O)c1ccc(C(=O)O)cc1
inactive: CP194 | CP201 | CP203 | CP211 | CP215 | CP217 | CP237 | CP238 | CP247 | CP250 | CP252 | CP256 | CP260 | CP262 | CP265 | CP266 | CP268 | CP269 | CP286 | CP291

O=C1c2ccccc2S(=O)(=O)N1CCCCN1CCN(c2ncccn2)CC1
inactive: CP194 | CP201 | CP203 | CP211 | CP215 | CP217 | CP237 | CP238 | CP247 | CP250 | CP252 | CP256 | CP260 | CP262 | CP265 | CP266 | CP268 | CP269 | CP286 | CP291

Cc1cccc(C)c1NC(=O)CC12CCCN1CCC2
inactive: CP194 | CP201 | CP203 | CP211 | CP215 | CP217 | CP237 | CP238 | CP247 | CP250 | CP252 | CP256 | CP260 | CP262 | CP265 | CP266 | CP268 | CP269 | CP286 | CP291

Cc1c(Cn2ccnc2)c2ccccc2n1CCC(=O)O
inactive: CP194 | CP201 | CP203 | CP211 | CP215 | CP217 | CP237 | CP238 | CP247 | CP250 | CP252 | CP256 | CP260 | CP262 | CP265 | CP266 | CP268 | CP269 | CP286 | CP291

CC(C)=CCC/C(C)=C/CO
inactive: CP194 | CP201 | CP203 | CP211 | CP215 | CP217 | CP237 | CP238 | CP247 | CP250 | CP252 | CP256 | CP260 | CP262 | CP265 | CP266 | CP268 | CP269 | CP286 | CP291

O=C(NCN1CCOCC1)c1cnccn1
inactive: CP194 | CP201 | CP203 | CP211 | CP215 | CP217 | CP237 | CP238 | CP247 | CP250 | CP252 | CP256 | CP260 | CP262 | CP265 | CP266 | CP268 | CP269 | CP286 | CP291

O=c1[nH]cnc2nc[nH]c12
inactive: CP194 | CP201 | CP203 | CP211 | CP215 | CP217 | CP237 | CP238 | CP247 | CP250 | CP252 | CP256 | CP260 | CP262 | CP265 | CP266 | CP268 | CP269 | CP286 | CP291

O=C(Cn1ccnc1[N+](=O)[O-])NCc1ccccc1
inactive: CP194 | CP201 | CP203 | CP211 | CP215 | CP217 | CP237 | CP238 | CP247 | CP250 | CP252 | CP256 | CP260 | CP262 | CP265 | CP266 | CP268 | CP269 | CP286 | CP291

NS(=O)(=O)c1cc(-c2nn[nH]n2)c(NCc2cccs2)cc1Cl
inactive: CP194 | CP201 | CP203 | CP211 | CP215 | CP217 | CP237 | CP238 | CP247 | CP250 | CP252 | CP256 | CP260 | CP262 | CP265 | CP266 | CP268 | CP269 | CP286 | CP291

CC(=O)Oc1cccc(C)c1
inactive: CP194 | CP201 | CP203 | CP211 | CP215 | CP217 | CP237 | CP238 | CP247 | CP250 | CP252 | CP256 | CP260 | CP262 | CP265 | CP266 | CP268 | CP269 | CP286 | CP291

N[C@@H](Cc1ccc(O)cc1)C(=O)O
inactive: CP194 | CP201 | CP203 | CP211 | CP215 | CP217 | CP237 | CP238 | CP247 | CP250 | CP252 | CP256 | CP260 | CP262 | CP265 | CP266 | CP268 | CP269 | CP286 | CP291

Nc1ccc(S(=O)(=O)c2ccc(N)cc2)cc1
inactive: CP194 | CP201 | CP203 | CP211 | CP215 | CP217 | CP237 | CP238 | CP247 | CP250 | CP252 | CP256 | CP260 | CP262 | CP265 | CP266 | CP268 | CP269 | CP286 | CP291

CCCCC1(COC(=O)CCC(=O)O)C(=O)N(c2ccccc2)N(c2ccccc2)C1=O
inactive: CP194 | CP201 | CP203 | CP211 | CP215 | CP217 | CP237 | CP238 | CP247 | CP250 | CP252 | CP256 | CP260 | CP262 | CP265 | CP266 | CP268 | CP269 | CP286 | CP291

O=C(O)Cc1cn(-c2ccccc2)nc1-c1ccc(Cl)cc1
inactive: CP194 | CP201 | CP203 | CP211 | CP215 | CP217 | CP237 | CP238 | CP247 | CP250 | CP252 | CP256 | CP260 | CP262 | CP265 | CP266 | CP268 | CP269 | CP286 | CP291

CC(=O)Oc1cccc(O)c1
inactive: CP194 | CP201 | CP203 | CP211 | CP215 | CP217 | CP237 | CP238 | CP247 | CP250 | CP252 | CP256 | CP260 | CP262 | CP265 | CP266 | CP268 | CP269 | CP286 | CP291

O=C(O)c1ccc[n+]([O-])c1
inactive: CP194 | CP201 | CP203 | CP211 | CP215 | CP217 | CP237 | CP238 | CP247 | CP250 | CP252 | CP256 | CP260 | CP262 | CP265 | CP266 | CP268 | CP269 | CP286 | CP291

Cn1c(=O)c2c(ncn2CCO)n(C)c1=O
inactive: CP194 | CP201 | CP203 | CP211 | CP215 | CP217 | CP237 | CP238 | CP247 | CP250 | CP252 | CP256 | CP260 | CP262 | CP265 | CP266 | CP268 | CP269 | CP286 | CP291

CC(=O)NS(=O)(=O)c1ccc(N)cc1
inactive: CP194 | CP201 | CP203 | CP211 | CP215 | CP217 | CP237 | CP238 | CP247 | CP250 | CP252 | CP256 | CP260 | CP262 | CP265 | CP266 | CP268 | CP269 | CP286 | CP291

COC(=O)c1cccnc1
inactive: CP194 | CP201 | CP203 | CP211 | CP215 | CP217 | CP237 | CP238 | CP247 | CP250 | CP252 | CP256 | CP260 | CP262 | CP265 | CP266 | CP268 | CP269 | CP286 | CP291

Cc1c(I)c(=O)n(-c2ccccc2)n1C
inactive: CP194 | CP201 | CP203 | CP211 | CP215 | CP217 | CP237 | CP238 | CP247 | CP250 | CP252 | CP256 | CP260 | CP262 | CP265 | CP266 | CP268 | CP269 | CP286 | CP291

OC[C@@H](O)[C@@H](O)[C@H](O)[C@H](O)CO
inactive: CP194 | CP201 | CP203 | CP211 | CP215 | CP217 | CP237 | CP238 | CP247 | CP250 | CP252 | CP256 | CP260 | CP262 | CP265 | CP266 | CP268 | CP269 | CP286 | CP291

CC1CC(OC(=O)c2ccccc2O)CC(C)(C)C1 (stereo not given)
inactive: CP194 | CP201 | CP203 | CP211 | CP215 | CP217 | CP237 | CP238 | CP247 | CP250 | CP252 | CP256 | CP260 | CP262 | CP265 | CP266 | CP268 | CP269 | CP286 | CP291

From PubChem BioAssay (NCATS)
